Sampled rows, rich in hits. Any-hit rate of the full collection: about 10%.
SW480 rerep: A quantitative high throughput screen for small molecules that induce DNA re-replication in SW480 colon adenocarcinoma cells | 1.8% of 340,000 active | SW480 DNA re-replication, Hoechst DNA content imaging, 48 h | Potency, µM (doses to about 46.1 µM), without a hit: at the top dose re-replication activation, usual class: activators | AID 624297, 2012; note: % of control where 0% means no effect; nearly all actives have a fitted effect of over 55% in size
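First, 250 cells per well were seeded. Next, compound or vehicle (23 nL) was pinned in, plates sat 48 hr at 37 C. Finally Hoechst was added for 40 min before fluorescence scanning.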
KB-V1 cytotox: qHTS assay for MDR1-selective chemotherapeutics: Primary screen using the drug-selected MDR subline cells KB-V1 | KB-V1 MDR cells viability, CellTiter-Glo, 72 h | 3.4% of 400,000 active | Potency, µM (highest dose often 46.1 µM), usual class: cytotoxic; note: % is set by controls: 0 for no effect and ±100 for the full control effect; nearly all actives have a fitted effect of over 60% in size
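Cells of the MDR subline KB-V1 are plated, dosed with compound at multiple concentrations, and incubated 72 h at 37 degrees C; CellTiter-Glo is then added and luminescence read after 10 min.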
RORgamma inh: qHTS for inhibitors of ROR gamma transcriptional activity. Potency, µM (top dose mostly 53.6 µM), inactives show top-dose activity change, negative = inhibition, most hits filed as inhibitors. Drosophila S2 Gal4-RORgamma UAS-luciferase reporter, 20 h. 5.4% of 310,000 active. Nuclear receptor ROR-gamma (Mus musculus), P51450; note: % is set by controls: 0 for no effect and ±100 for the full control effect; nearly all actives have a fitted effect of over 60% in size
Target sequence (P51450 whole entry, looked up, the tested form may be a part): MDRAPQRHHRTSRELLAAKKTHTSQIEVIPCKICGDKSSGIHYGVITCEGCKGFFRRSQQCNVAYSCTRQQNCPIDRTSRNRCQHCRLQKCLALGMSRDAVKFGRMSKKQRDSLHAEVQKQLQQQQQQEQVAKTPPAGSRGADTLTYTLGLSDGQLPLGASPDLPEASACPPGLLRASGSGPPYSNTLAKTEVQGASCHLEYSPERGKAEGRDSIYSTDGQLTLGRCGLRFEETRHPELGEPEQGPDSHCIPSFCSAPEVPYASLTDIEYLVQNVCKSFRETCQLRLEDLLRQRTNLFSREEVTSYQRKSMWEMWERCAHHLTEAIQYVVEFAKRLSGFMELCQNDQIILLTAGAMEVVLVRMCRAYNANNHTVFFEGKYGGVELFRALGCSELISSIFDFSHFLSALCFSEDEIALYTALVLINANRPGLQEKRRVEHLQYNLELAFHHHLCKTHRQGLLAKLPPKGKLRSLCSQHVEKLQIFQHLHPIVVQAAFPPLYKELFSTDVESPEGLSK
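Read-out: Photinus luciferase luminescence; inhibitors lower reporter signal. Insect Schneider cells with Gal4-ROR gamma fusion under metallothionein promoter, UAS reporter; 700 uM final copper sulfate induction, 20 hr, ambient temperature.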
KB-3-1 tox: qHTS assay for MDR1-selective chemotherapeutics: Primary screen using the parental adenocarcinoma cell KB-3-1; Potency, µM (top dose mostly 46.1 µM), usual class: cytotoxic; KB-3-1 viability, CellTiter-Glo ATP luminescence, 72 h; AID 1347075, 2019; 1.4% of 400,000 active; note: % is set by controls: 0 for no effect and ±100 for the full control effect; nearly all actives have a fitted effect of over 60% in size
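Parental KB-3-1 adenocarcinoma cells in phenol-red-free DMEM with 10% FBS were pin-treated with compounds at several concentrations, incubated 72 h at 37 °C, and viability read by CellTiter-Glo luminescence; concentration-effect curves were fitted after normalization.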
MCF10A rerep: A quantitative high throughput screen for small molecules that induce DNA re-replication in MCF 10a normal breast cells. MCF 10A DNA re-replication, Hoechst nuclear intensity, 48 h. Potency, µM (titrated, usually from 46.1 µM), for inactives: at the top dose activity, positive = re-replication, actives largely listed as activators. 2.9% of 350,000 active. AID 624296, 2012; note: % of control where 0% means no effect; nearly all actives have a fitted effect of over 50% in size
Gal4-VP16 FLuc: VP16 counterscreen qHTS for inhibitors of ROR gamma transcriptional activity. Drosophila S2 Gal4-VP16 UAS-luciferase, luminescence, 20 h. 3.5% of 310,000 active. Potency, µM (titrated, usually from 53.6 µM), for inactives: at the highest dose activity, negative = inhibition, hits mostly inhibitors;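 note: Gal4-VP16 expression switched on by copper sulfate through the metallothionein promoter; % is set by controls: 0 for no effect and ±100 for the full control effect; nearly all actives have a fitted effect of over 50% in size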
Active calls of the source: *; i = inactive; ? = inconclusive; . = no result shown; ! = a repeat was not active; [ ] = remark or other dose. Calls come from the whole dose curve; as a rule, active = well fitted curve in the direction sought with a large enough effect; inconclusive = small, poorly fitted or top-dose-only effect, or another doubt; inactive = no such curve, though single readings can be large; an effect the other way counts as inactive or inconclusive. Potency is the fitted concentration of half-maximal effect.

SMILES	SW480 rerep	KB-V1 cytotox	RORgamma inh	KB-3-1 tox	MCF10A rerep	Gal4-VP16 FLuc
O=C1C([N+](=O)[O-])=C(O)c2cccc3cccc1c23	.	.	?	.	.	17.8µM*
O=C(Nc1nnc(-c2cccnc2)o1)c1ccccc1Cl	2.0%	i	8.91µM*	i	-0.2%	?
COc1ccc(C(=O)O/N=C2\C(=O)N(C)c3ccccc32)cc1	-2.7%	i	.	i	-2.6%	.
N/C(=N\c1nc(CSc2nc3ccccc3s2)cc(=O)[nH]1)Nc1ccc(F)cc1	12.8%	i	0.6%	11.6µM*	?	-2.6%
CCc1ccccc1NC(=O)C(CCSC)NS(=O)(=O)c1ccc2c(c1)oc(=O)n2C (stereo not given)	.	?	.	i	.	.
Cn1c(=O)oc2cc(S(=O)(=O)NC(CC(=O)O)c3cccc(Br)c3)ccc21 (stereo not given)	.	i	.	i	.	.
Cc1ccc2sc(N3CCN(C(=O)C4COc5ccccc5O4)CC3)nc2c1C (stereo not given)	.	i	.	?	.	.
CCNc1ccc(/C=C2\C=Cc3ccccc32)cc1	.	i	.	i	.	.
Cc1cc2nc(C)n(CCCNC(=O)Nc3cccc4ccccc34)c2cc1C	4.8%	16.4µM*	12.4%	?	?	-29.7%
CCc1ccc(NC(=O)c2cc(C)no2)cc1	-2.1%	i	15.4%	i	16.2%	?
CC(=O)Nc1ccc(Cl)c(C(N)=O)c1	-7.3%	i	-5.8%	i	-8.2%	0.2%
CCn1cc(C(=O)NCc2ccc(C)cc2)c(=O)c2cc(S(=O)(=O)N3CCCCCC3)ccc21	.	i	.	i	.	.
Cc1ccc(NC(=S)NNC(=O)Nc2ccccc2)cc1	-0.4%	i	?	i	-3.5%	-11.8%
C=CCC[C@H](Cc1ccc(F)cc1)C(=O)OC[C@H](Cc1c[nH]c2ccccc12)NC(=O)[C@@H](CC=C)CC(=O)N(CCO)Cc1ccccc1	?	20.6µM*	.	i	?	.
CCSc1cc(C2C(C#N)=C(N)OC(C)=C2C(=O)OC)c(C)o1 (stereo not given)	-0.4%	i	12.6µM*	i	15.7%	-2.5%
CC(C)Cn1cnc2c(N)nc3ccccc3c21	0.581µM*!	?	-9.5%	i	?	-3.1%
COc1ccc(N2CCN(C(=S)Nc3ccc(OC)cc3OC)CC2)cc1	-8.7%	i	-11.3%[1.91 µM]	i	3.2%	1.8%
Cc1ccc(Cn2nc(C)c(NC(=O)c3cc(-c4ccco4)on3)c2C)cc1	1.7%	i	23.1%	?	?	-4.6%
CC(=O)OC1C=C[C@@H](OC(C)=O)C1 (stereo not given in full)	.	.	1.8%	.	.	-7.6%
COc1cccc(C(=O)N2CCCC(c3nc(-c4cccs4)no3)C2)c1 (stereo not given)	0.5%	4.11µM*	26.2%	i	6.6%	1.7%
Cc1cc(/C=N/NC(N)=S)c(C)n1-c1ccc(Cl)c(Cl)c1	18.4µM*	i	1.41µM*	i	25.9µM*	3.16µM*
Cc1cccn2c(=O)c3cc(C(=O)NC4CCCC4)c(=N)n(CCc4ccccc4)c3nc12	4.61µM*	?	-9.7%	i	2.59µM*	-5.3%
CCOC(=O)N/N=C1/C[C@@H](O)[C@@H](O)[C@@H]2[C@@H]3C(=O)N(C[C@@H]4CCCO4)C(=O)[C@H]3CC[C@H]12	.	.	13.2%[10 µM]	.	.	1.0%[10 µM]
Cc1cc(C(=O)NC(=S)Nc2ccccc2N2CCCC2)ccc1[N+](=O)[O-]	?	i	2.51µM*	i	9.1%	3.16µM*
COc1cc(C(=O)N2CCCC(c3nc(-c4cccs4)no3)C2)cc(OC)c1OC (stereo not given)	-7.8%	i	42.0%	i	-1.1%	-7.4%
SMILES	SW480 rerep	KB-V1 cytotox	RORgamma inh	KB-3-1 tox	MCF10A rerep	Gal4-VP16 FLuc
O=C(NCC1(N2CCCCC2)CCCCC1)c1cccc(S(=O)(=O)Nc2ccc(F)cc2)c1	4.8%	i	.	i	?	.
C/C(CC(=O)Nc1ccc2c(c1)OCO2)=N\NC(=O)C(c1ccccc1)c1ccccc1	19.2%	i	15.8µM*	i	17.8%	?
CCCC(=O)NC(=S)Nc1cccc(NC(=O)c2ccc(Cl)cc2Cl)c1	0.3%	i	10µM*	i	9.9%	?
CCOC(=O)c1sc(NC(=O)CSc2nnnn2-c2ccc(C)c(C)c2)nc1C	1.3%	i	-10.3%	i	5.8µM*	0.4%
CCOC(=O)C1=C(C)NC(C)=C(C(=O)OC)[C@@H]1c1cccc([N+](=O)[O-])c1	.	.	-11.4%[16.9 µM]	.	.	7.4%[17 µM]
O=c1c(-c2nc3ccccc3s2)cccn1Cc1ccc(Cl)cc1	?	i	25.7%	i	3.26µM*	-8.8%
COC(=O)N[C@@H](CCc1ccccc1)[C@]1(C(=O)OC)CCCC1=O	.	.	-13.7%	.	.	0.7%
CC(=Nc1ccccc1)c1sc2ccccc2c1O	12.4%	20.6µM*	-33.3%	i	?	7.0%
CCCCn1c(-c2csc(C(C)C)c2)n[nH]c1=S	-10.1%	23.1µM*	3.98µM*	i	-4.1%	?
O=C1c2ccccc2C(=O)N1OS(=O)(=O)c1ccccc1	.	.	?	.	.	15.8µM*
COc1ccc(NS(=O)(=O)c2cccc(NC(=O)c3ccc(S(=O)(=O)N4CCCCCC4)cc3)c2)cc1	-3.4%	?	-52.4%	20.6µM*	?	3.16µM*
CC(/C=C/c1ccco1)=N\NC(=O)c1cc(Cl)ccc1O	?	i	8.91µM*	i	?	?
Cc1cccc(-c2noc(-c3ccc(NC4CCCC4)c([N+](=O)[O-])c3)n2)c1	.	i	.	i	.	.
Cc1ccc(-n2nnnc2Sc2nc([N+](=O)[O-])nn2C)cc1	16.4µM*	i	-28.4%	i	?	-9.5%
Cc1cccc(OCCn2c(CCNC(=O)C3CCCCC3)nc3ccccc32)c1	.	i	.	i	.	.
CC(=NNC(=O)c1ccncc1)c1cccc(Br)c1	-6.5%	?	.	i	-6.6%	.
COc1cccc(-c2nc(CS(=O)(=O)CC(=O)NCc3ccc(C)cc3)c(C)o2)c1	.	i	.	i	.	.

Source: PubChem BioAssay (National Center for Advancing Translational Sciences (NCATS))
